Data: PubChem BioAssay
Active and inactive are the calls of the source.

Experiments:
[1] = test system: Human papillomavirus type 1a protein E7 (residues 44-93); assay: HPV1a E7 fragment binders on microarrays, primary screen, biochemical, small-molecule microarray, residues 44-93, 635 nm fluorescence (AID 1108); settings: small-molecule microarray binding, fluorescence 635 nm; higher = more signal;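 note: E7 fragment applied at 1 µg/mL in TBST for 1 h at 4 C; score combines spot fluorescence with its signal to noise ratio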
[2] = modulators of HCV replicon luciferase signal, primary screen, HCV replication inhibitor project, Huh7 cells, luciferase reporter (AID 1109); settings: 48 h, higher = more signal;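 note: huh7 hepatoma cells harbouring a luciferase neomycin HCV replicon reporter; luciferase luminescence as measure of HCV replicon replication; test concentration not given here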
[3] = target: Left-right determination factor 2 (Homo sapiens) (UniProt O00292); assay: LEFTY2 binders on small-molecule microarrays, primary screen, biochemical, small-molecule microarray, 635 nm fluorescence scan (AID 1110); settings: LEFTY2 binding, higher = more signal
Sequence of Left-right determination factor 2 (Homo sapiens) (O00292 whole entry, looked up): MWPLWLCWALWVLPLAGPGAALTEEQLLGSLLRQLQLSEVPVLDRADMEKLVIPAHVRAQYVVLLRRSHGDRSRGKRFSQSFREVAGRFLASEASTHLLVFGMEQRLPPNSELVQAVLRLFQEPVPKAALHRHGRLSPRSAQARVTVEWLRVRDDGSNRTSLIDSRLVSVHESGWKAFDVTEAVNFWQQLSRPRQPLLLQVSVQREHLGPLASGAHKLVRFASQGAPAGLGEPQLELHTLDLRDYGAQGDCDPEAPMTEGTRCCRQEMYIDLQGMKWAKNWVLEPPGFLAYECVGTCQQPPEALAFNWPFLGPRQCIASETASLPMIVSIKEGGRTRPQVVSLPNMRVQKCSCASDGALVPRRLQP

[4] = target: Calmodulin-1 (Homo sapiens) (UniProt P0DP23); assay: CALM1 binders on microarrays, EGTA buffer, profiling panel, biochemical, small-molecule microarray, Cy5-labelled CALM1 (AID 1111); settings: Cy5-CALM1 binding fluorescence, higher = more signal;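 note: labelled calmodulin applied in Tris saline Tween buffer holding calcium plus EGTA and DTT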
[5] = target: Calmodulin-1 (Homo sapiens) (UniProt P0DP23); assay: calcium-bound CALM1 binders on microarrays, profiling panel, artefact control for SMM control-protein annotation, biochemical, small-molecule microarray, Cy5-labelled CALM1, plus calcium (AID 1112); settings: Cy5-CALM1 binding fluorescence, higher = more signal;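 note: score merges spot fluorescence with signal to noise from triplicate slides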
[6] = small-molecule microarray binders of probe aWnt5a, primary screen, biochemical, biotinylated probe, 635/667 nm fluorescence (AID 1113); settings: higher = more signal;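 note: score merges 667 nm fluorescence intensity with signal-to-noise per printed feature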
[7] = small-molecule microarray binders of probe aShh, primary screen, biochemical, biotinylated probe, 635/667 nm fluorescence (AID 1114); settings: higher = more signal;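 note: probe is biotin-labelled aShh protein from a stem cell growth factor screen; measures binding of labelled protein to compounds printed on the slide; score merges feature fluorescence at 667 nm with signal-to-noise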
[8] = small-molecule microarray binders of probe aNog, primary screen, biochemical, biotinylated probe, 635/667 nm fluorescence (AID 1115); settings: higher = more signal;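 note: probe is biotinylated aNog protein used at 0.15 µg/mL for 1 h at 4 C; z-score combines 667 nm fluorescence of each spot with its signal to noise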
[9] = target: Torsin-1A-interacting protein 1 (Homo sapiens) (UniProt Q5JTV8); assay: LAP1 binders from COS7 cell lysate, primary screen, small-molecule microarray, 635/667 nm fluorescence (AID 1116); settings: COS7-hLAP1 lysate binding, 635 nm fluorescence, higher = more signal
Sequence of Torsin-1A-interacting protein 1 (Homo sapiens) (Q5JTV8 whole entry, looked up): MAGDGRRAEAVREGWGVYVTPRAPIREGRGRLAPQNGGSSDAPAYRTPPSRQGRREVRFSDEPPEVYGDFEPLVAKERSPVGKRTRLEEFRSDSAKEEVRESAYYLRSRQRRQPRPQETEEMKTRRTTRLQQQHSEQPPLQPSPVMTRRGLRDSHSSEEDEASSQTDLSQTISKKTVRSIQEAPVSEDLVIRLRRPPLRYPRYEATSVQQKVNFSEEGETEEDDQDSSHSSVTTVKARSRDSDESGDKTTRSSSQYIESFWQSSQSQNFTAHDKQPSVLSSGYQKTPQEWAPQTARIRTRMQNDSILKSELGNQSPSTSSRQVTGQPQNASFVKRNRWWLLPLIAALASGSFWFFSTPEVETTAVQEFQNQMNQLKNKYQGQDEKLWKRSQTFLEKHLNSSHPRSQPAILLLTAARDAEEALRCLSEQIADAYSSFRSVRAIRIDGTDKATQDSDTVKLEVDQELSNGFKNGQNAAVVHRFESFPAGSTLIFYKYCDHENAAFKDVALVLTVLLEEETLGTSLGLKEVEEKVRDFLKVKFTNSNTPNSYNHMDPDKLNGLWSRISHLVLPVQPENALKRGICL

[10] = target: Alpha-bungarotoxin (Bungarus multicinctus) (UniProt P60615); assay: alpha-bungarotoxin binders on microarray, profiling panel, artefact control for SMM control protein annotation, biochemical, small-molecule microarray, Alexa647 label, 635/667 nm fluorescence (AID 1117); settings: alpha-BTX-A647 binding fluorescence, higher = more signal
Sequence of Alpha-bungarotoxin (Bungarus multicinctus) (P60615 whole entry, looked up): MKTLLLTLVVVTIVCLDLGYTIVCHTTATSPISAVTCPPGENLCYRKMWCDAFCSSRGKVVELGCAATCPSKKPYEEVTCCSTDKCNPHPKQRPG

Albumin (Bos taurus) = Albumin (Bos taurus) (UniProt P02769); assay: bovine serum albumin binders on microarray, profiling panel, artefact control for SMM control protein annotation, biochemical, small-molecule microarray, Alexa647 label, 635/667 nm fluorescence (AID 1118); settings: BSA-A647 binding, fluorescence 635 nm, higher = more signal;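 note: score merges 667 nm emission intensity and signal-to-noise per printed compound spot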
Sequence of Albumin (Bos taurus) (P02769 whole entry, looked up): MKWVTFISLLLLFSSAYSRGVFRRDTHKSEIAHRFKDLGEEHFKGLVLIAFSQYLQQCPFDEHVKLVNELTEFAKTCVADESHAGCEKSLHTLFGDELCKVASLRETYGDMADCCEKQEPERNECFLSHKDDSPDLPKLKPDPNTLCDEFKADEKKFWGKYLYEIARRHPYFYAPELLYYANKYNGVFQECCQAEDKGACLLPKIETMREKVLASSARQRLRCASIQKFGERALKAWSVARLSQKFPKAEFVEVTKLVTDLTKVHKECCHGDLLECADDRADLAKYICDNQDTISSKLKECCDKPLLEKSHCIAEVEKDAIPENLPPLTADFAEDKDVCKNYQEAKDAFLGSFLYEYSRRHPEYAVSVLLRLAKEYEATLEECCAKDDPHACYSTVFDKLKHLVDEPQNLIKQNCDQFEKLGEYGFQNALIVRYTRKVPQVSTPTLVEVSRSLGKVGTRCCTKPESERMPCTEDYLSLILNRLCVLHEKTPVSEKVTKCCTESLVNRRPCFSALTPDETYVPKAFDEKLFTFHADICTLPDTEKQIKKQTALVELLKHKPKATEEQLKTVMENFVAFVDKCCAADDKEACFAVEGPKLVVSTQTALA

[11] = small-molecule microarray binders of probe aXIP, primary screen, biochemical, NeuroSMM set, 635/667 nm fluorescence (AID 1119); settings: higher = more signal, called active from +8 up or from −8 down;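 note: probe is the protein aXip251-270 applied at 1 µg/mL to compound-printed slides; binding of probe to printed compounds measured as 667 nm fluorescence plus signal to noise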
[12] = small-molecule binders of probe aNOTCH3, primary screen, biochemical, small-molecule microarray, 635/667 nm fluorescence (AID 1120); settings: higher = more signal;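 note: probe is a biotin-tagged antibody raised against NOTCH3 rather than NOTCH3 protein; score merges spot fluorescence near 667 nm with spot signal to noise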
[13] = small-molecule binders of probe aNOTCH2, primary screen, biochemical, small-molecule microarray, 635/667 nm fluorescence (AID 1121); settings: higher = more signal;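 note: score merges feature fluorescence read at 667 nm with its signal to noise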
[14] = target: Carbonic anhydrase 2 (Homo sapiens) (UniProt P00918); assay: CAII small-molecule binders, profiling panel, biochemical, small-molecule microarray, Alexa647-labelled CAII (AID 1122); settings: CAII-A647 binding fluorescence, higher = more signal
[15] = COS7 lysate on small-molecule microarray, probe aHis, 635 nm (AID 1123); settings: COS7 cell lysate, fluorescence, higher = more signal;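 note: z-score combines 667nm fluorescence intensity with signal-to-noise per printed compound spot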
[16] = compound binding in COS7 lysate, probe aLAP1, primary screen, cell lysate, small-molecule microarray (AID 1124); settings: probe aLAP1, fluorescence, higher = more signal;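 note: lysate comes from COS7 cells expressing LAP1 and is applied at 0.3 µg/mL; score merges spot fluorescence near 667 nm with signal-to-noise over triplicate slides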
Sam68 (KHDRBS1) = assay: Sam68 small-molecule binders, primary screen, biochemical, small-molecule microarray, 635 nm fluorescence (AID 1125); settings: small-molecule microarray binding, higher = more signal;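 note: score merges 667 nm channel intensity with signal to noise over triplicate slides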
[17] = test system: Chordin-like protein 2 (CHRDL2); assay: CHRDL2 small-molecule binders, primary screen, biochemical, small-molecule microarray, 635 nm fluorescence (AID 1126); settings: small-molecule microarray binding, fluorescence 635 nm; higher = more signal;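 note: printed compound slides probed with Chrdl2 protein at 4 µg/mL for 1 h at 4 C; score merges 667 nm emission intensity with signal to noise over three replicate slides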
[18] = target: Concanavalin-A (Canavalia ensiformis) (UniProt P02866); assay: ConA small-molecule binders, primary screen, artefact control for SMM control protein annotation, biochemical, small-molecule microarray, Alexa647 label, 635 nm (AID 1127); settings: ConA-A647 binding fluorescence, higher = more signal;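 note: z combines 667 nm emission intensity with signal-to-noise across three replicate slides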
Sequence of Concanavalin-A (Canavalia ensiformis) (P02866 whole entry, looked up): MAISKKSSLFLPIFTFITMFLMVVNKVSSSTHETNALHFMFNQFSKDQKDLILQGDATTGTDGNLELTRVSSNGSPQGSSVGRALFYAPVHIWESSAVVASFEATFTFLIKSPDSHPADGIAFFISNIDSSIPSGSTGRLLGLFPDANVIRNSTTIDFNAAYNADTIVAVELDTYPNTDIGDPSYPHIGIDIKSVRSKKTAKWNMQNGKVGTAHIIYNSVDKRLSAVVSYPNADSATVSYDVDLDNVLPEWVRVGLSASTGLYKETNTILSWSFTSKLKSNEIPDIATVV

| SMILES | composite z-score [1] | z-score [2] | composite z-score [3] | composite z-score [4] | composite z-score [5] | composite z-score [6] | composite z-score [7] | composite z-score [8] | composite z-score [9] | composite z-score [10] | composite z-score (Albumin (Bos taurus)) | composite Z-score [11] | composite z-score [12] | composite z-score [13] | composite z-score [14] | composite z-score [15] | composite z-score [16] | composite z-score (Sam68 (KHDRBS1)) | composite z-score [17] | composite z-score [18] |
| --- | --- | --- | --- | --- | --- | --- | --- | --- | --- | --- | --- | --- | --- | --- | --- | --- | --- | --- | --- | --- |
| COc1ccc(C#Cc2ccc3c(c2)[C@]2(C(=O)N3)[C@H](c3ccc(OCCO)cc3)N3[C@H](c4ccccc4)[C@H](c4ccccc4)OC(=O)[C@H]3[C@@H]2C(=O)Nc2nc3ccccc3s2)cc1 | 1.34 | -2 | 0.776 | 1.57 | 0.446 | 0.104 | 0.0711 | 0.83 | 0.0329 | 1.52 | 0.562 | -0.0127 (inactive) | 0.217 | -0.0267 | 0.645 | 2.22 | 0.534 | 1.29 | 0.57 | 1.13 |
| CC(C)CNC(=O)[C@@]1(C)c2ccccc2C(=O)N(C(C)C)[C@H]1c1ccc(CO)cc1 | -1.4 | -1.13 | -0.243 | -0.489 | -0.577 | -0.191 | -0.375 | -0.524 | -0.181 | -0.018 | -1.44 | -0.0662 (inactive) | -0.146 | -0.132 | 0.903 | -0.445 | -0.121 | -1.06 | -1.02 | -2 |
| O=C(NCCN1CCOCC1)[C@@H]1c2ccccc2C(=O)N(Cc2cc(F)cc(C(F)(F)F)c2)[C@H]1c1ccc(CO)cc1 | 1.44 | -1.33 | -1.61 | -0.346 | 0.0296 | -0.124 | -0.214 | -0.0949 | 0.812 | -0.444 | -0.265 | -0.543 (inactive) | 0.49 | -0.222 | 0.724 | 2.53 | -0.062 | 0.463 | -1.55 | -0.287 |
| CC(C)NC(=O)[C@@H]1c2ccccc2C(=O)N(C2CCCCC2)[C@H]1c1ccc(CO)cc1 | 1.13 | -1.48 | 0.0474 | 0.166 | 0.808 | 0.0279 | -0.195 | 0.342 | 0.416 | 1.01 | -0.338 | -0.101 (inactive) | -0.0731 | -0.0326 | 0.336 | 1.47 | -0.0044 | 0.77 | -0.329 | 0.661 |
| O=C1O[C@@H](c2ccccc2)[C@@H](c2ccccc2)N2[C@@H](c3ccc(O)cc3)[C@]3(C(=O)Nc4ccc(C#CCCO)cc43)[C@@H](C(=O)N3CCCCCCC3)[C@H]12 | 0.777 | -1.18 | 0.51 | 2.37 | 1.05 | 0.861 | -0.116 | 2.68 | 3.66 | 2.14 | -0.126 | 5.37 (inactive) | 1.3 | 0.612 | 0.766 | 3.26 | 0.991 | 1.16 | 1.43 | 0.884 |
| O=c1cccc(-c2cccc3ccccc23)o1 | -0.285 | -0.497 | -0.905 | 0.088 | 0.33 | -0.0751 | -0.138 | 1.25 | 0.78 | 0.541 | 0.702 | 0.276 (inactive) | -0.0377 | 0.0135 | 0.475 | 0.458 | 0.871 | 0.11 | -0.671 | -0.511 |
| C=C(COC)/C(=C/C[C@H](OC(C)=O)c1ccccc1OCCO)c1cnc2ccccc2c1 | 1.29 | -1.57 | 0.425 | 0.177 | -0.173 | -0.0944 | 0.0756 | 0.226 | -0.0998 | 0.625 | 0.185 | 0.115 (inactive) | -0.0044 | -0.14 | 0.648 | 0.649 | -0.186 | 1.06 | 1 | 0.49 |
| Cc1cccc(/C=C/C=O)c1 | 0.63 | 0.33 | -0.478 | 0.613 | 0.207 | -0.0944 | -0.214 | -0.104 | -0.476 | 0.549 | 0.92 | -0.77 (inactive) | -0.139 | -0.104 | -0.0363 | 0.93 | 0.364 | 0.339 | -0.058 | 0.786 |
| COC(=O)C(CC#Cc1ccc2c(c1)[C@]1(C(=O)N2)[C@H](C(=O)N2CCCCCCC2)[C@H]2C(=O)O[C@H](c3ccccc3)[C@H](c3ccccc3)N2[C@@H]1c1ccccc1OCCO)C(=O)OC | 1.6 | -1.88 | 1.8 | 3.11 | 1.85 | 1.59 | 3.17 | 3.79 | 6.01 | 4.45 | 0.678 | 10.6 (active) | 2.26 | 1.16 | 1.08 | 5.41 | 1.58 | 1.32 | 1.68 | 0.916 |
| C=CCOC(=O)[C@@H]1[C@H]2C(=O)O[C@H](c3ccccc3)[C@H](c3ccccc3)N2[C@H](c2ccc(OCCOC(=O)[C@H]3C[C@H]4C(=O)N[C@@H](CCCC[N+](C)(C)C)C(=O)N4[C@H]3c3cccc(OCCO)c3)cc2)[C@@]12C(=O)Nc1ccc(I)cc12 | 1.14 | -1.29 | 1.08 | 0.38 | -0.0134 | -0.091 | -0.153 | -0.033 | 0.896 | 0.642 | -0.707 | 0.629 (inactive) | -0.0647 | -0.142 | 0.465 | 0.93 | 0.341 | 1.19 | 1.19 | 1.1 |
| NC(=O)NCC#Cc1ccc2c(c1)[C@]1(C(=O)N2)[C@H](C(=O)NC[C@H](O)c2ccccc2)[C@H]2C(=O)O[C@H](c3ccccc3)[C@H](c3ccccc3)N2[C@@H]1c1ccccc1OCCO | 1.41 | -1.49 | -0.914 | 0.103 | -0.134 | -0.139 | -0.301 | 0.665 | 0.433 | 3.26 | 0.308 | 0.15 (inactive) | -0.0003 | -0.164 | 0.539 | 1.54 | 0.564 | 0.854 | -0.769 | 0.913 |
| O=C1c2ccccc2[C@](Cc2ccccc2I)(C(=O)O)[C@H](c2ccc(CO)cc2)N1Cc1ccccc1C(F)(F)F | 1.46 | -0.702 | -0.422 | 1.08 | -0.604 | -0.0006 | -0.0382 | 0.689 | -0.0086 | 1.58 | 0.449 | -0.249 (inactive) | -0.0647 | -0.106 | 0.583 | 1.91 | 1.77 | 0.431 | -0.697 | 0.918 |
